PubChem BioAssay AID1159580 (chemical genetic matrix, 2015)
Several values for one entry are separate records, joined by “and”; a condition that tells them apart may be missing. Identical values can stand only once. The campaign covered roughly 5,500 compounds. About 2,000 (36%) were called active. Inconclusive results (about 18%) are left out. No stated cut-off is given here; in the data, active means normalized growth mostly below about 0.91 (no sharp cut-off); inconclusive means no clear call, values can overlap the other calls; inactive means mostly above about 0.92. This is one part of the list.

Assay: chemical genetic growth profiling, strain panel (AID 1159580);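 further: tested at 20 µM; growth read once vehicle control cultures reached saturation at 30 °C; 1 = growth at the plate median or of vehicle wells; lower values mean less growth of the strain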
Settings: S. cerevisiae deletion strains, growth OD

Measured: normalized growth

Cc1cn([C@H]2C[C@H](N=[N+]=[N-])[C@@H](CO)O2)c(=O)[nH]c1=O
inactive: locus YAL013W, strain DEP1, hits give low values 1.01 | locus YAL021C, strain ccr4, hits give low values 0.993 | locus YAL026C, strain drs2, hits give low values 0.995 | locus YAL030W, strain snc1, hits give low values 1 | locus YBL061C, strain skt5, hits give low values 1 | locus YBR009C, strain hhf1, hits give low values 1.02 | locus YBR021W, strain FUR4, hits give low values 0.998 | locus YBR023C, strain chs3, hits give low values 1 | locus YBR171W, strain sec66, hits give low values 0.996 | locus YBR229C, strain ROT2, hits give low values 1.01 | locus YBR231C, strain swc5, hits give low values 1 | locus YBR279W, strain paf1, hits give low values 0.979 | locus YCL011C, strain gbp2, hits give low values 1.02 | locus YCL016C, strain dcc1, hits give low values 0.965 | locus YCL029C, strain bik1, hits give low values 1.01 | locus YCL069W, strain vba3, hits give low values 0.99 | locus YCR088W, strain abp1, hits give low values 0.995 | locus YDL005C, strain med2, hits give low values 1 | locus YDL035C, strain GPR1, hits give low values 1.01 | locus YDL040C, strain nat1, hits give low values 0.994 | locus YDL074C, strain BRE1, hits give low values 1.02 | locus YDL101C, strain DUN1, hits give low values 1.01 | locus YDL134C, strain PPH21, hits give low values 1 | locus YDL185W, strain tfp1, hits give low values 1.01 | locus YDL192W, strain arf1, hits give low values 1.01 | locus YDR001C, strain nth1, hits give low values 0.994 | locus YDR069C, strain doa4, hits give low values 1.01 | locus YDR101C, strain arx1, hits give low values 1.02 | locus YDR137W, strain rgp1, hits give low values 0.966 | locus YDR150W, strain NUM1, hits give low values 1 | locus YDR159W, strain sac3, hits give low values 0.971 | locus YDR162C, strain NBP2, hits give low values 1 | locus YDR195W, strain ref2 0.983 | locus YDR297W, strain sur2, hits give low values 1.02 | locus YDR318W, strain mcm21, hits give low values 1 | locus YDR334W, strain swr1, hits give low values 1.01 | locus YDR335W, strain msn5, hits give low values 0.984 | locus YDR388W, hits give low values 1 | locus YDR392W, strain spt3, hits give low values 0.924 | locus YDR502C, strain sam2, hits give low values 1.02 | locus YEL003W, strain gim4, hits give low values 1.01 | locus YEL037C, strain rad23, hits give low values 1 | locus YEL061C, strain CIN8 (second series), hits give low values 0.999 | locus YEL061C, strain CIN8, hits give low values 1 | locus YER015W, strain faa2, hits give low values 0.997 | locus YER016W, strain bim1, hits give low values 0.991 | locus YER110C, hits give low values 1.02 | locus YER111C, strain swi4, hits give low values 0.976 | locus YER155C, strain BEM2 (second series), hits give low values 1 | locus YER155C, strain BEM2, hits give low values 0.988 | locus YER167W, strain BCK2, hits give low values 0.998 | locus YFR010W, strain ubp6, hits give low values 1.01 | locus YGL078C, strain dbp3, hits give low values 1.01 | locus YGL086W, strain mad1, hits give low values 1 | locus YGL167C, strain pmr1, hits give low values 1 | locus YGL173C, strain kem1, hits give low values 1.01 | locus YGL227W, strain vid30, hits give low values 0.996 | locus YGL240W, strain doc1, hits give low values 1 | locus YGL248W, strain PDE1, hits give low values 1.01 | locus YGL253W, strain hxk2, hits give low values 0.981 | locus YGR078C, strain PAC10, hits give low values 1.01 | locus YGR135W, strain pre9, hits give low values 1.01 | locus YGR229C, strain SMI1, hits give low values 1.01 | locus YGR252W, strain gcn5, hits give low values 1.05 | locus YHR013C, strain ard1, hits give low values 0.969 | locus YHR027C, strain rpn1, hits give low values 1.03 | locus YHR030C, strain SLT2, hits give low values 1 and 0.984 | locus YHR079C, strain IRE1 (second series), hits give low values 0.998 | locus YHR079C, strain IRE1, hits give low values 0.966 | locus YHR094C, strain hxt1, hits give low values 1.01 | locus YHR129C, strain ARP1, hits give low values 1 | locus YHR142W, strain chs7, hits give low values 0.972 | locus YHR200W, strain rpn10, hits give low values 1.01 | locus YIL066C, strain RNR3, hits give low values 1.01 | locus YIL073C, strain SPO22, hits give low values 1.05 | locus YIL125W, strain kgd1, hits give low values 1.01 | locus YIR030C, strain dcg1, hits give low values 1 | locus YJL092W, strain hpr5, hits give low values 1.01 | locus YJL095W, strain BCK1 (second series), hits give low values 1.01 | locus YJL095W, strain BCK1, hits give low values 1.01 and 0.973 | locus YJL115W, strain asf1, hits give low values 1 | locus YJL129C, strain trk1, hits give low values 0.948 | locus YJL134W, strain LCB3, hits give low values 0.999 | locus YJL154C, strain vps35, hits give low values 0.998 | locus YJL164C, strain tpk1, hits give low values 0.981 | locus YJL166W, strain qcr8, hits give low values 1.03 | locus YJL168C, strain set2, hits give low values 0.999 | locus YJL187C, strain SWE1 (second series), hits give low values 1.01 | locus YJL187C, strain SWE1, hits give low values 1.01 | locus YJR043C, strain POL32, hits give low values 1.02
